Laboratory results taken from PubChem BioAssay AID1159580 (chemical genetic matrix, 2015).
About 2,000 (36%) of roughly 5,500 compounds were called active. About 18% were inconclusive and are not listed. Some of the results follow. A number with no mark means an inactive call. Cut-off read from the data, not from the text of the source: active = normalized growth mostly below about 0.91 (no sharp cut-off); inconclusive = no clear call, values can overlap the other calls; inactive = mostly above about 0.92.

Test: chemical genetic growth profiling, strain panel (AID 1159580);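 note: tested at 20 µM; growth read once vehicle control cultures reached saturation at 30 °C; 1 = growth at the plate median or of vehicle wells; lower values mean less growth of the strain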
Settings: S. cerevisiae deletion strains, growth OD

`O=C(c1ccc(OCCN2CCCCC2)cc1)c1c(-c2ccc(O)cc2)sc2cc(O)ccc12` showed a normalized growth (locus YAL021C, strain ccr4, hits give low values) of 0.971, a normalized growth (locus YAL026C, strain drs2, hits give low values) of 0.987 and a normalized growth (locus YAL030W, strain snc1, hits give low values) of 1.01. The normalized growth (locus YAL040C, strain CLN3, hits give low values) was 1.02, the normalized growth (locus YBL061C, strain skt5, hits give low values) was 1.01 and the normalized growth (locus YBR009C, strain hhf1, hits give low values) was 1. For the same compound, the normalized growth (locus YBR023C, strain chs3, hits give low values) was 1.01, the normalized growth (locus YBR171W, strain sec66, hits give low values) was 1.04 and the normalized growth (locus YBR231C, strain swc5, hits give low values) was 0.989. The normalized growth (locus YBR279W, strain paf1, hits give low values) was 1.02, the normalized growth (locus YCL011C, strain gbp2, hits give low values) was 1.02 and the normalized growth (locus YCL016C, strain dcc1, hits give low values) was 1. For the same compound, the normalized growth (locus YCL061C, strain MRC1 (second series), hits give low values) was 0.998, the normalized growth (locus YCL061C, strain MRC1, hits give low values) was 1.01 and the normalized growth (locus YCL069W, strain vba3, hits give low values) was 1.03. For the same compound, the normalized growth (locus YCR088W, strain abp1, hits give low values) was 1.02, the normalized growth (locus YDL005C, strain med2, hits give low values) was 1.04 and the normalized growth (locus YDL040C, strain nat1, hits give low values) was 1.02. For the same compound, the normalized growth (locus YDR001C, strain nth1, hits give low values) was 1.02, the normalized growth (locus YDR069C, strain doa4, hits give low values) was 1.01 and the normalized growth (locus YDR137W, strain rgp1, hits give low values) was 1.09. The normalized growth (locus YDR150W, strain NUM1, hits give low values) was 0.977, the normalized growth (locus YDR159W, strain sac3, hits give low values) was 0.984 and the normalized growth (locus YDR195W, strain ref2) was 1.01. The normalized growth (locus YDR297W, strain sur2, hits give low values) was 1.01, the normalized growth (locus YDR334W, strain swr1, hits give low values) was 1.02 and the normalized growth (locus YDR335W, strain msn5, hits give low values) was 1.03. For the same compound, the normalized growth (locus YDR363W, strain ESC2, hits give low values) was 0.983, the normalized growth (locus YDR392W, strain spt3, hits give low values) was 0.41 (active) and the normalized growth (locus YEL003W, strain gim4, hits give low values) was 1.02. For the same compound, the normalized growth (locus YEL037C, strain rad23, hits give low values) was 1.04, the normalized growth (locus YEL061C, strain CIN8 (second series), hits give low values) was 1.03 and the normalized growth (locus YER002W, strain NOP16, hits give low values) was 1. The normalized growth (locus YER015W, strain faa2, hits give low values) was 1.01, the normalized growth (locus YER016W, strain bim1, hits give low values) was 1.01 and the normalized growth (locus YER111C, strain swi4, hits give low values) was 1.03. For the same compound, the normalized growth (locus YER155C, strain BEM2 (second series), hits give low values) was 0.608 (active), the normalized growth (locus YFR010W, strain ubp6, hits give low values) was 1.04 and the normalized growth (locus YGL167C, strain pmr1, hits give low values) was 1.03. For the same compound, the normalized growth (locus YGL173C, strain kem1, hits give low values) was 1.01, the normalized growth (locus YGL227W, strain vid30, hits give low values) was 1.01 and the normalized growth (locus YGL240W, strain doc1, hits give low values) was 0.967. It also gave a normalized growth (locus YGL253W, strain hxk2, hits give low values) of 1.02, a normalized growth (locus YHR013C, strain ard1, hits give low values) of 0.958 and a normalized growth (locus YHR027C, strain rpn1, hits give low values) of 1.01. The normalized growth (locus YHR030C, strain SLT2, hits give low values) was 0.968, the normalized growth (locus YHR079C, strain IRE1, hits give low values) was 0.968 and the normalized growth (locus YHR142W, strain chs7, hits give low values) was 0.983. It also gave a normalized growth (locus YJL092W, strain hpr5, hits give low values) of 1.01, a normalized growth (locus YJL095W, strain BCK1 (second series), hits give low values) of 1.02 and a normalized growth (locus YJL095W, strain BCK1, hits give low values) of 1. The normalized growth (locus YJL115W, strain asf1, hits give low values) was 1.03, the normalized growth (locus YJL129C, strain trk1, hits give low values) was 1.01 and the normalized growth (locus YJL154C, strain vps35, hits give low values) was 1.03. For the same compound, the normalized growth (locus YJL164C, strain tpk1, hits give low values) was 0.982, the normalized growth (locus YJL166W, strain qcr8, hits give low values) was 0.968 and the normalized growth (locus YJL187C, strain SWE1, hits give low values) was 1.02. The normalized growth (locus YJR066W, strain TOR1, hits give low values) was 0.924, the normalized growth (locus YKL160W, strain elf1, hits give low values) was 0.982 and the normalized growth (locus YKR026C, strain gcn3, hits give low values) was 1.01. The normalized growth (locus YKR091W, strain srl3, hits give low values) was 1.02, the normalized growth (locus YLL001W, strain dnm1, hits give low values) was 1.01 and the normalized growth (locus YLL026W, hits give low values) was 1.01. It also gave a normalized growth (locus YLL041C, strain sdh2, hits give low values) of 1.02, a normalized growth (locus YLR027C, strain aat2, hits give low values) of 1.01 and a normalized growth (locus YLR113W, strain HOG1, hits give low values) of 0.986. The normalized growth (locus YLR221C, strain rsa3, hits give low values) was 1, the normalized growth (locus YLR258W, strain gsy2, hits give low values) was 1.01 and the normalized growth (locus YLR262C, strain YPT6 (second series), hits give low values) was 1.01. For the same compound, the normalized growth (locus YLR320W, strain mms22, hits give low values) was 0.911, the normalized growth (locus YLR342W, strain FKS1, hits give low values) was 1 and the normalized growth (locus YLR357W, strain rsc2, hits give low values) was 0.964. It also gave a normalized growth (locus YLR370C, strain arc18, hits give low values) of 1.03, a normalized growth (locus YLR384C, strain iki3, hits give low values) of 1.04 and a normalized growth (locus YML120C, strain ndi1, hits give low values) of 1.01. The normalized growth (locus YMR058W, strain fet3, hits give low values) was 1.01, the normalized growth (locus YMR125W, strain sto1, hits give low values) was 0.989 and the normalized growth (locus YMR129W, hits give low values) was 1.02. The normalized growth (locus YMR205C, strain PFK2, hits give low values) was 0.981, the normalized growth (locus YMR231W, strain pep5, hits give low values) was 1.03 and the normalized growth (locus YMR307W, strain GAS1, hits give low values) was 0.917. The normalized growth (locus YNL071W, strain lat1, hits give low values) was 0.854 (active), the normalized growth (locus YNL128W, strain TEP1, hits give low values) was 1.02 and the normalized growth (locus YNL175C, strain NOP13, hits give low values) was 0.993. It also gave a normalized growth (locus YNL183C, strain NPR1, hits give low values) of 0.965, a normalized growth (locus YNL197C, strain WHI3, hits give low values) of 0.998 and a normalized growth (locus YNL209W, strain ssb2, hits give low values) of 1.01. The normalized growth (locus YNL224C, strain SQS1, hits give low values) was 1.01, the normalized growth (locus YNL248C, strain rpa49, hits give low values) was 0.986 and the normalized growth (locus YNL322C, strain KRE1 (second series), hits give low values) was 1.02. For the same compound, the normalized growth (locus YNR049C, strain mso1, hits give low values) was 1.02, the normalized growth (locus YOR001W, strain rrp6, hits give low values) was 1 and the normalized growth (locus YOR070C, strain gyp1, hits give low values) was 1.02. It also gave a normalized growth (locus YOR080W, strain dia2, hits give low values) of 1.02, a normalized growth (locus YOR083W, strain WHI5 (second series), hits give low values) of 0.997 and a normalized growth (locus YOR083W, strain WHI5, hits give low values) of 0.979. For the same compound, the normalized growth (locus YOR106W, strain vam3, hits give low values) was 0.987, the normalized growth (locus YOR231W, strain MKK1, hits give low values) was 0.995 and the normalized growth (locus YOR265W, strain rbl2, hits give low values) was 1.01. For the same compound, the normalized growth (locus YOR270C, strain vph1, hits give low values) was 1.01, the normalized growth (locus YOR290C, strain snf2, hits give low values) was 0.995 and the normalized growth (locus YPL051W, strain arl3, hits give low values) was 0.977. For the same compound, the normalized growth (locus YPL055C, strain LGE1, hits give low values) was 0.826 (active), the normalized growth (locus YPL078C, strain atp4, hits give low values) was 0.985 and the normalized growth (locus YPL106C, strain sse1, hits give low values) was 1.01. The normalized growth (locus YPL240C, strain hsp82, hits give low values) was 1.03, the normalized growth (locus YPL241C, strain CIN2, hits give low values) was 1 and the normalized growth (locus YPL256C, strain CLN2, hits give low values) was 0.97.
